Bioassay records: PubChem, National Center for Advancing Translational Sciences (NCATS)
Shiga toxin inh – Shiga toxin inhibition | Vero cells, Shiga toxin protein synthesis inhibition reporter | AID 2315 | hit rate 9.2% among 290,000 | inhibition, % at 38.7 µM; in the data active = inhibition mostly above about 28%, no sharp cut-off; inactive = mostly below about 43%; also: 0% is about no effect
Pf growth 48h – inhibits P. falciparum growth in the first generation, 48 h | hit rate 5.9% among 310,000 | AID 504832 | Potency, µM (top dose mostly 28.7 µM), inactives show at the highest dose activity change, negative = inhibition, usual class: inhibitors | P. falciparum luciferase growth in erythrocytes, 48 h; also: potency is read from the fitted curve at half-maximal effect; % is scaled to controls: 0 for no effect and ±100 for the full control effect
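First compound was added to culture medium, then infected red cells at 0.1% parasitemia and 2% hematocrit (final). After incubation at 37 C under 5% CO2, luciferase detection reagent was dispensed and light output recorded.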
Pf growth 96h – inhibits malaria parasite growth, 96 h; hit rate 6.9% among 320,000; P. falciparum luciferase reporter growth, 96 h; AID 504834; Potency, µM (top dose mostly 28.7 µM), without a hit: at the top dose activity change, negative = inhibition, most hits filed as inhibitors; also: potency is read from the fitted curve at half-maximal effect; % is scaled to controls: 0 for no effect and ±100 for the full control effect
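Two parasite generations (96 h, 37 C, 5% CO2) of compound exposure in infected erythrocytes (0.05% parasitemia, 2% hematocrit). Luciferase-reporter P. falciparum; decreased luminescence indicates inhibited growth, aimed at apicoplast-acting delayed death.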
CHX counter – counter-screen hit for Shiga toxin inhibitors, cycloheximide; cell reporter, cycloheximide protein synthesis inhibition counterscreen; max response, %; hit rate 12% among 300,000; AID 2314; in the data active = max response mostly above about 13%, no sharp cut-off; inactive = mostly below about 14%; also: read at 38.3 µM for the half of the compounds with a filed dose; 0% is about no effect
Starred values were filed as active, the others as inactive; ? = inconclusive; / = no result given; + = active, no number; [ ] = dose if it differs, or a comment. This is a sample that favours compounds with a hit; in the whole collection about 21% have one here. Unless noted, calls follow the shape of the dose curve; as a rule, active = well fitted inhibition curve with a large enough effect; inconclusive = small, poorly fitted or top-dose-only effect, or another doubt; inactive = no such curve, though single readings can be large or run the other way.

SMILES	Shiga toxin inh	Pf growth 48h	Pf growth 96h	CHX counter
Cc1cc(/C=C2\NC(=O)N(Cc3ccc(Cl)cc3)C2=O)c(C)n1C	-2	9.3µM*	?	-1
COc1ccc(OC)c(S(=O)(=O)N2CCN(C(=O)c3cc(C4CC4)nn3-c3ccccc3)CC2)c1	/	?	9.3µM*	/
O=C(NC1CC(=O)N(c2ccc(Cl)cc2)C1)N1CCN(C(=O)c2ccco2)CC1 (stereo not given)	/	3%	33%	/
O=C1CSC(c2ccccc2F)N1c1ccccc1 (stereo not given)	-7	-16%	8.3µM*	-1
Cc1cc(C)cc(N=Cc2ccc([N+](=O)[O-])s2)c1	-3	0%	-17%	13
O=C1Nc2ccc(Br)cc2C1=Nc1ccc(-c2nnc3n2CCCCC3)cc1	-7	-3%	/	-3
COc1ccc(C2(CNS(=O)(=O)c3ccccc3)CCOCC2)cc1	-20	7%	-40%[5.75 µM]	-1
COCCCNC(=O)CCC(=O)Nc1ccc2nc(N3CCOCC3)cc(C)c2c1	-2	48%	/	1
C=CS(=O)(=O)c1sc(Cl)c(N2CCOCC2)c1[N+](=O)[O-]	21	-7%	-13%	16*
O=C(Nc1ccc(OC(F)F)c(Cl)c1)c1cccc(OC(F)F)c1	67*	/	-104%	43*
COC(=O)c1ccc(-c2ccc(Cl)cc2)nc1C	37*	496%	407%	95*
COc1cccc(-c2cc(C(=O)NC3CCCC3)no2)c1	145*	149%	/	47*
CCOc1cc(NC(=S)Nc2cccc(OC)c2)c(OCC)cc1NC(=O)c1ccc(C)cc1	12	?	36%	3
O=C(Nc1cccc(C(F)(F)F)c1)Nc1cc(Cl)ccc1C(=O)O	4	/	/	9
COc1ccc(C(=O)/C=C/c2ccc(OC(=O)c3cc(OC)c(OC)c(OC)c3)cc2)cc1	-5	2.9µM*	4.7µM*	1
COc1ccc(-c2nnc(-c3ccc(C)cc3)o2)cc1	82*	104%	-3%	19*
O=C(Cn1cnc2ccccc2c1=O)N1CCN(Cc2ccc3c(c2)OCO3)CC1	-12	/	?	-4
Cn1cccc1Cc1nnc(SCC(=O)N2CCCc3ccccc32)n1-c1ccc(F)cc1	-9	?	8.3µM*	-3
CCOC(=O)C1(Cc2cccc(Cl)c2)CCCN(C(=O)CCN2CCCC2=O)C1 (stereo not given)	31	0%	-8%	25*
CC(/C=C/c1ccccc1)=N\NC(=O)CNC(=O)c1ccccc1Cl	-12	17%	6%	10*
Cc1csc(=O)n1CCC(=O)OCC(=O)Nc1ccc(F)c(F)c1F	/	1%	6%	/
O=C(Nc1nc(-c2ccc(F)c(F)c2)cs1)C1=COCCO1	/	84%	42%	/
COc1ccc(C(=O)Nc2cc(C)c(NC(=O)c3ccccn3)cn2)cc1	48*	61%	-40%	40*
COc1cccc(C(=O)Nc2ccc(-n3nncc3C(C)(C)C)cc2)c1	64*	-1%	18%	21*
CCOC(=O)CNc1c(-c2ccc(Cl)cc2)nc2cnccn12	-11	4%	3%	-2
SMILES	Shiga toxin inh	Pf growth 48h	Pf growth 96h	CHX counter
COC(=O)c1ccc(Cn2nc(-c3ccc(C)cc3)ccc2=O)cc1	3	38%	26%	-3
NC(=O)Cn1nnc(-c2ccc(C(F)(F)F)cc2)n1	32*	39%	6%	17
COc1ccc(CCNC(=O)CC2SC(=NCCc3ccccc3)NC2=O)cc1OC (stereo not given)	6	13µM*	9.3µM*	-3
Cc1[nH]c2ccccc2c1-c1csc(NC(=O)CSCCO)n1	37	31%	1%	22
CCOC(=O)CSc1nc(N)c(C#N)c(-c2cccs2)c1C#N	-24	33%	111%	10
CCOc1ccc(Nc2ncnc3c2cnn3-c2ccccc2)cc1	3	43%	-5%	-3
O=C1CSC2=NCN(c3ccc4c(c3)OCO4)CN12	96*	28%	/	35*
O=C(O)CN1C(=O)/C(=C\C(Br)=C\c2ccccc2)SC1=S	22	?	3%	-2
OCCOCCn1c(-c2ccccc2)nc(=S)c2c1CCCC2	-6	/	10µM*	-5
COC(=O)c1ccc(CSc2nc(-c3ccccc3)cs2)o1	45	9%	-3%	22*
Cn1c2c(c(=O)n(C)c1=O)C(C(F)(F)F)(C(F)(F)F)N=C(C1CCCCC1)N2	-21	-24%	?	-5
c1ccc(-c2ccc3c(c2)c2c4n3CCN=C4CCC2)cc1	8	-63%	?	7
CCOC(=O)Nc1ccc2c(CN(C)Cc3ccc(F)cc3)cc(=O)oc2c1	32	7%	16%	1
CCCCCC(=O)N/N=C/c1ccccc1[N+](=O)[O-]	36	13%	46%	19*
Cc1ccc(Cn2ccc(=O)c(Cc3c(Cl)cccc3Cl)c2C)cc1	-15	?	0.41µM*	-8
CCCC1S/C(=N/N=C/c2ccc(OC)cc2)N(Cc2ccccc2)C1=O (stereo not given)	28	?	/	8
O=C(NCCNC(=O)c1ccco1)c1ccco1	-15	26%	?	-1
COc1ccc(S(=O)(=O)N(CC(=O)N2CCCCCC2)c2ccccc2OC)cc1	-17	?	?	-4
CCOC(=O)C1=C(COC(=O)COc2ccc(C(=O)CC)cc2)NC(=O)NC1C (stereo not given)	/	6%	35%	/
COc1ccc(/C=N/OCc2ccc(Br)cc2)c(OC)c1	31*	33%	38%	30*
Cc1ccc(S(=O)(=O)CCC(=O)Nc2nnc(-c3cccs3)o2)cc1	/	-8%	?	/
CCCCn1c(=O)n(CC(=O)NCc2ccc(C)cc2)c(=O)c2c1nc(CO)n2CCC	-10	?	4.1µM*	11
O=C(c1ccccc1)n1c(=O)c(F)cn(COCCBr)c1=O	-6	15%	-13%	-2
CCCn1c(CN2CCN(C(=O)OCC)CC2)nc2cc([N+](=O)[O-])ccc21	9	-23%	399%	-2
CCN(CC)S(=O)(=O)c1ccc(N2CCOCC2)c(NC(=O)CCOc2ccccc2)c1	14	9.3µM*	?	-4
SMILES	Shiga toxin inh	Pf growth 48h	Pf growth 96h	CHX counter
O=C(CCc1ccccc1)Nc1ccc2c(c1)OCO2	89*	104%	1%	53*
COc1ccc2[nH]c(C)c(CCNc3ccc(C(F)(F)F)cc3[N+](=O)[O-])c2c1	10	?	15µM*	0
CCC(=O)Nc1cccc(NC(=S)NC(=O)c2cccs2)c1	110*	171%	14%	40*
Cc1cc(Cl)ccc1OCC(=O)NCC(=O)N/N=C/c1ccco1	29	0%	29%	4
CC(C)(C)c1ccc(C(=O)NCC(=O)NCc2ccccn2)cc1	/	35%	37%	/
O=C(CCc1c[nH]c2ccccc12)NCCc1ccc(Cl)cc1	-7	-5%	?	-2
COc1ccc2oc(C(=O)C3CC3)c(N)c2c1	131*	90%	16%	43*
C/C(CC(=O)Nc1cccc2c1CCCC2)=N\NC(=O)c1cccc2ccccc12	-7	-6%	13µM*	-2
CCOC(=O)c1ccc(-c2c(-c3ccccc3OC)oc3ccccc23)cc1F	/	?	3.3µM*	/
Cc1ccc(OCC(=O)Nc2ccc(Cl)cc2)c(-n2nc3ccccc3n2)c1	-1	21%	44%	2
Clc1ccc(CN2CCN(c3ccccc3)CC2)cn1	12	30%	?	-1
